A selection: hits, their analogues and other compounds. The true share with any hit is near 21%.
Pf growth 48h: inhibits P. falciparum growth in the first generation, 48 h; P. falciparum luciferase growth in erythrocytes, 48 h; Potency, µM (titrated, usually from 28.7 µM), for inactives: at the highest dose activity change, negative = inhibition, hits mostly inhibitors; hit rate 5.9% among 310,000; AID 504832; also: potency is read from the fitted curve at half-maximal effect; % is scaled to controls: 0 for no effect and ±100 for the full control effect
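Firefly luciferase activity from engineered P. falciparum reports growth; inhibitors lower the luminescent signal. Cultures contained 2% hematocrit erythrocytes at 0.1% final parasitemia.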
CHX counter: counter-screen for Shiga toxin inhibitors: cycloheximide protein synthesis inhibition; cell reporter, cycloheximide protein synthesis inhibition counterscreen; max response, %; hit rate 12% among 300,000; AID 2314; in the data active = max response mostly above about 13%, no sharp cut-off; inactive = mostly below about 14%; also: read at 38.3 µM for the half of the compounds with a filed dose; 0% is about no effect
Pf growth 96h: inhibits malaria parasite growth, 96 h | AID 504834 | Potency, µM (top dose mostly 28.7 µM), without a hit: at the highest dose activity change, negative = inhibition, hits mostly inhibitors | P. falciparum luciferase reporter growth, 96 h | hit rate 6.9% among 320,000; also: potency is read from the fitted curve at half-maximal effect; % is scaled to controls: 0 for no effect and ±100 for the full control effect
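Erythrocytes infected with luciferase-expressing P. falciparum were dispensed at 2% hematocrit and 0.05% parasitemia (final), then incubated with compounds 96 hours at 37 C in 5% CO2. Luminescence after detection reagent addition reported growth.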
Shiga toxin inh: Shiga toxin inhibition; hit rate 9.2% among 290,000; Vero cells, Shiga toxin protein synthesis inhibition reporter; inhibition, % at 38.7 µM; in the data active = inhibition mostly above about 28%, no sharp cut-off; inactive = mostly below about 43%; also: 0% is about no effect
Sm TGR block: S. mansoni TGR enzyme inhibition; Q962Y6; purified TGR, DTNB reduction, TNB absorbance 405 nm; Potency, µM (titrated, usually from 114 µM), for inactives: at the top dose activity change, negative = inhibition, actives largely listed as inhibitors; hit rate 3% among 360,000; AID 485364; also: potency is read from the fitted curve at half-maximal effect; % is scaled to controls: 0 for no effect and ±100 for the full control effect; nearly all actives have a fitted effect of over 60% in size
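Kinetic colorimetric format: TGR-catalysed, NADPH-driven DTNB reduction monitored via TNB absorbance. Enzyme dispensed at 20 nM; compound exposure 15 min at room temperature before reaction start.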
NS1 function inh: influenza NS1 inhibition; AID 2326; hit rate 0.4% among 270,000; Potency, µM (highest dose often 46.1 µM), without a hit: at the highest dose activity, positive = more growth; calls by dose curve; also: potency is read from the fitted curve at half-maximal effect; actives are rising curves; nearly all actives have a fitted effect of over 50% in size
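S. cerevisiae expressing influenza A NS1, grown in glucose, washed, then diluted 1:100 into pH 6.0 -URA galactose medium with 23 nl compound. Growth recovery read as OD600; NS1-free strain serves as control.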
Numbers without * were called inactive; ? = inconclusive; . = no result given; [ ] = dose if it differs, or a comment. Unless noted, calls follow the shape of the dose curve; as a rule, active = well fitted curve in the direction sought with a large enough effect; inconclusive = small, poorly fitted or top-dose-only effect, or another doubt; inactive = no such curve, though single readings can be large; an effect the other way counts as inactive or inconclusive.

SMILES	Pf growth 48h	CHX counter	Pf growth 96h	Shiga toxin inh	Sm TGR block	NS1 function inh
O=C1c2ccccc2C(=O)N1Cc1cc(-c2ccccc2)no1	-5%	19*	-12%	27*	3%	-5%
Cc1ccc(N=c2ssnc2Cl)cc1	13%	26*	-8%	33	?	-118%
CCN(C(=O)Cn1cc(S(=O)(=O)Cc2ccccc2Cl)c2ccccc21)c1ccccc1	.	.	.	.	-2%	.
COc1ccc(C)cc1NC(=O)NCc1ccc(F)cc1	22%	6	97%[5.75 µM]	31	8%	-3%
Fc1cc(F)cc(-c2c(-c3ccccc3)ncc3ccc(F)cc23)c1	?	.	?	.	45µM*	.
O=C1CC[C@@H](OCc2ccccc2)CCN1CC[C@H](Sc1ccccc1)c1ccccc1	?	11*	0%	15	?	-14%
COC(=O)c1ccccc1NC(=O)CSc1nc(C)c(Cl)c(C)c1C#N	.	.	.	.	5%	.
O=C(Nc1ccc(C(O)(C(F)(F)F)C(F)(F)F)cc1)c1ccc(Cl)c([N+](=O)[O-])c1	12µM*	9	10µM*	9	-9%	-49%
O=C(CCc1ccccc1)OCC(=O)c1ccc([N+](=O)[O-])cc1	21%	11	12µM*	-4	-1%	.
N#CCn1c(CCl)nc2ccccc2c1=O	-12%	-3	12%	-24	28µM*	.
CC(Sc1nnc2ccccn12)C(=O)NCc1ccc2c(c1)OCO2 (stereo unspecified)	?	-4	-2%	-10	16%	.
CCc1ccccc1NS(=O)(=O)c1ccc2[nH]cc(C(=O)NCC3CCCO3)c(=O)c2c1 (stereo unspecified)	.	-5	.	-7	-4%	-33%
CCCc1cc(NCC2CCCO2)n2c(nc3ccccc32)c1C#N (stereo unspecified)	5.2µM*	-2	.	-19	-2%	-13%
COc1ccc(-c2cc(C)no2)cc1S(=O)(=O)NCc1ccc(OC(C)C)cc1	22%	6	10µM*	-3	8%	-12%
Cc1ccc(Nc2ncnc3c2cnn3-c2ccc(C)cc2)cc1	.	.	.	.	0%	.
CCSc1cc(N2CCOCC2)nc(-c2ccc(Cl)cc2)n1	-14%	1	15%	7	0%	-3%
O=C(Cc1ccccc1[N+](=O)[O-])NCc1ccc(Cl)cc1Cl	122%	44*	-2%	87*	-4%	-16%
CCC[N+]12CCC(CC1)C(=C(c1ccccc1)c1ccccc1)C2	1.3µM*	1	?	-10	-1%	-7%
O=c1[nH][nH]cc1C=Nc1cc(Cl)ccc1O	?	8	6.6µM*	-18	-27%	-3%
CCOc1ccc(NC(=O)CN(C)C(=O)CCN2C(=O)C3CC=CCC3C2=O)cc1OCC (stereo unspecified)	-19%	.	?	.	-3%	.
Cc1ccc(CNC2=NCCS2)cc1	?	17*	3.3µM*	81	4%	2%
O=C(CSc1n[nH]c(=O)n1Cc1ccco1)N1CCOCC1	37%	16*	1%	-6	0%	0%
Nn1c(Nc2ccccc2)nc2ccccc2c1=O	.	1	13%	43	23%[11.4 µM]	-19%
O=C(C[C@@H]1C=Cc2ccccc2N1C(=O)c1ccccc1)c1ccccc1	.	.	.	.	.	-5%
Cc1ccc(OCC(O)CN2C(=O)NC(C)(C)C2=O)c(C)c1 (stereo unspecified)	13%	-1	44%	-1	.	-2%
SMILES	Pf growth 48h	CHX counter	Pf growth 96h	Shiga toxin inh	Sm TGR block	NS1 function inh
CCc1ccc(OCC(=O)NNC(=S)NC(=O)C2CCCCC2)c(Br)c1	25%	5	9%	-14	-5%	-35%
Cc1ccc(-n2c(C)cc(/C=N/NC(=O)CC3(C)OCCO3)c2C)cc1	13µM*	16	?	34	0%	4%
CCCCNc1ncnc2c1cnn2-c1ccc(Cl)cc1	45%	51*	128%	72*	0%	-10%
CSc1nnc(N2C(=O)C(O)=C(C(=O)c3ccco3)C2c2ccccc2F)s1 (stereo unspecified)	?	9	?	-3	?	29%
O=C1c2ccccc2C(=O)N1Cc1nc(-c2ccccc2)no1	20%	-1	-6%	-3	?	-8%
O=C1CN(C(=O)COC(=O)c2ccc([N+](=O)[O-])o2)c2ccccc2N1	-6%	.	4%	.	45µM*	.
CC(=O)N1CCN(S(=O)(=O)c2cccc(C(=O)OCc3cccc(F)c3)c2)CC1	4%	.	-17%	.	1%	.
CCOCCCNC(=O)CN1C(=O)c2c(c3ccccc3n2C)C1c1ccc(OC)cc1 (stereo unspecified)	.	.	.	.	0%	.
O=C(NN1C(=O)C2C3C=CC(O3)C2C1=O)c1cccc(O)c1 (stereo unspecified)	15%	-7	?	-10	20µM*	-6%
CC(=O)NC(=S)Nc1cccc(S(=O)(=O)NC2=NCCC2)c1	12%	-4	-7%	-1	4%	0%
COc1ccc2oc(=O)c(NC(=O)C3CCCCC3)cc2c1	72%	-3	13µM*	3	-5%	2%
COc1ccc(N2C(=O)CC(Sc3nnc(-c4ccccc4F)n3C)C2=O)cc1 (stereo unspecified)	11%	12	1%	-4	2.8µM*	.
CCCCc1nnc(NC(=O)Cc2ccc(S(=O)(=O)N3CCOCC3)s2)s1	10µM*	.	?	.	-21%	.
Cc1ccccc1CSc1nc2cccnc2n1Cc1ccc(C(=O)NC2CC2)cc1	.	.	.	.	7%	.
Cc1ccc(NC(=O)c2ccc([N+](=O)[O-])o2)cc1S(=O)(=O)N1CCOCC1	9.3µM*	32	9.3µM*	28	14µM*	.
COc1ccc2c(c1)C1=NN(/C(C)=C/C(C)=O)C(c3cccc(F)c3)C1CC2 (stereo unspecified)	?	1	?	4	6%	3%
COc1ccc(N2CCN(C3CC(=O)N(C)C3=O)CC2)cc1 (stereo unspecified)	8%	-5	0%	-8	2%	0%
CC(=O)c1c(C)[nH]c(C2=NNC(=NC(C)(C)C)SC2)c1C	0%	29*	2.6µM*	82*	-33%	.
CCOC(=O)c1sc2ncnc(NCC(c3cccs3)N(C)C)c2c1C (stereo unspecified)	.	24*	-51%	40	14%[11.4 µM]	0%
N#Cc1cc2ccccc2n2nnnc12	10%	-1	43%	-4	3%	-10%
O=C(NCc1cccs1)Nc1cccs1	46%	38*	41%	33*	-3%	?
O=S(=O)(c1ccc(C2CCCCC2)cc1)N1CCN(c2cc(Cl)ccc2Cl)CC1	.	.	.	.	0%	.
CC(C)(C)c1ccc(NC(=O)c2cc[n+]([O-])cc2)cc1	0%	9	0%	-7	-7%	1%
Cc1ccccc1NC(=O)Cc1nc(COC(=O)CCC(=O)c2ccccc2)cs1	-21%	.	?	.	-6%	.
